# Measurements taken from PubChem BioAssay (EPA / NIEHS).
# Calls of active or inactive are those of the source. The calls were made as follows: active = hit-call score of the fitted dose curve at least 0.9, where 1 is the maximum; inactive = score below 0.9.
# Tests used:
# [1] = read-out: catalase (CAT), CAT (gene 847); assay: LTEA_HepaRG_CAT: Life Technologies and Expression Analysis (LTEA) Assay for catalase (CAT) using HepaRG (AID 2283452); settings: mRNA level, 48 h; actives raise or lower the signal
# Summary of the method: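 HepaRG cells in serum-free induction medium, 0.5% DMSO vehicle, exposed 48 h in duplicate over 8 half-log concentrations from 100 uM. CAT mRNA measured by qRT-PCR, normalized to ACTB, GAPDH, POLR2A; bidirectional fit versus DMSO.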
# [2] = read-out: flavin-containing dimethylaniline monooxygenases 3 (FMO3), FMO3 (gene 2328); assay: LTEA_HepaRG_FMO3: Life Technologies and Expression Analysis (LTEA) Assay for flavin-containing dimethylaniline monooxygenases 3 (FMO3) using HepaRG (AID 2283453); settings: mRNA level, 48 h; actives raise or lower the signal
# Summary of the method: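 Differentiated HepaRG cells in serum-free induction medium, exposed 48 h in duplicate to 8 half-log concentrations up to 100 uM in 0.5% DMSO. FMO3 mRNA by qRT-PCR, normalized to ACTB, GAPDH, POLR2A; bidirectional fit vs DMSO.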
# [3] = read-out: Cytochrome P450 (CYP1A1), CYP1A1 (gene 1543); assay: LTEA_HepaRG_CYP1A1: Life Technologies and Expression Analysis (LTEA) Assay for Cytochrome P450 (CYP1A1) using HepaRG (AID 2283454); settings: mRNA level, 48 h; actives raise or lower the signal
# Summary of the method: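 CYP1A1 transcript levels measured by Fluidigm qRT-PCR against three housekeeping genes, 48 h after chemical dosing of human HepaRG cells (highest concentration 100 uM, half-log steps, 0.5% DMSO vehicle). Gain or loss of signal fitted relative to DMSO.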
# [4] = read-out: CFLAR gene, CFLAR (gene 8837); assay: LTEA_HepaRG_CFLAR: Life Technologies and Expression Analysis (LTEA) Assay for CFLAR gene using HepaRG (AID 2283455); settings: mRNA level, 48 h; actives raise or lower the signal
# Summary of the method: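 Differentiated HepaRG cells in serum-free induction medium were exposed 48 h in duplicate to eight half-log concentrations up to 100 uM in 0.5% DMSO; mRNA measured by TaqMan qRT-PCR, normalized to ACTB, GAPDH, POLR2A; bidirectional fitting versus DMSO.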
# [5] = read-out: Forkhead box O1 (FOXO1), FOXO1 (gene 2308); assay: LTEA_HepaRG_FOXO1: Life Technologies and Expression Analysis (LTEA) Assay for Forkhead box O1 (FOXO1) using HepaRG (AID 2283456); settings: mRNA level, 48 h; actives raise or lower the signal
# Summary of the method: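 Differentiated HepaRG cells, in serum-free induction medium with 0.5% DMSO, exposed 48 h in duplicate to 8-point half-log series from 100 uM. FOXO1 mRNA measured by TaqMan qRT-PCR, normalized to ACTB, GAPDH, POLR2A; bidirectional fit versus DMSO.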
# [6] = read-out: growth arrest and DNA damage 45 (GADD45A), GADD45A (gene 1647); assay: LTEA_HepaRG_GADD45A: Life Technologies and Expression Analysis (LTEA) Assay for growth arrest and DNA damage 45 (GADD45A) using HepaRG (AID 2283458); settings: mRNA level, 48 h; actives raise or lower the signal
# Summary of the method: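 Differentiated HepaRG cells exposed 48 h in serum-free induction medium to 8 concentrations, top 100 uM in half-log steps, 0.5% DMSO. GADD45A mRNA quantified by qRT-PCR, normalized to ACTB, GAPDH and POLR2A; bidirectional fit versus DMSO.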
# [7] = read-out: Forkhead box O3 (FOXO3), FOXO3 (gene 2309); assay: LTEA_HepaRG_FOXO3: Life Technologies and Expression Analysis (LTEA) Assay for Forkhead box O3 (FOXO3) using HepaRG (AID 2283459); settings: mRNA level, 48 h; actives raise or lower the signal
# Summary of the method: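 Differentiated human HepaRG cells, 48 h post-plating, exposed in duplicate for 48 h in serum-free induction medium; 8-point half-log series from 100 uM in 0.5% DMSO. FOXO3 mRNA by TaqMan qRT-PCR, normalized to ACTB/GAPDH/POLR2A; bidirectional fit versus DMSO.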
# [8] = read-out: ABC Transporter (ABCB1), ABCB1 (gene 5243); assay: LTEA_HepaRG_ABCB1: Life Technologies and Expression Analysis (LTEA) Assay for ABC Transporter (ABCB1) using HepaRG (AID 2283460); settings: mRNA level, 48 h; actives raise or lower the signal
# Summary of the method: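 HepaRG cells exposed in duplicate for 48 h in serum-free induction medium to eight half-log concentrations up to 100 uM in 0.5% DMSO. ABCB1 mRNA quantified by qRT-PCR, normalised to ACTB, GAPDH and POLR2A; fitted bidirectionally versus DMSO.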
# [9] = read-out: growth arrest and DNA damage 45 (GADD45B), GADD45B (gene 4616); assay: LTEA_HepaRG_GADD45B: Life Technologies and Expression Analysis (LTEA) Assay for growth arrest and DNA damage 45 (GADD45B) using HepaRG (AID 2283461); settings: mRNA level, 48 h; actives raise or lower the signal
# Summary of the method: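 Transcript level quantified by Fluidigm TaqMan qRT-PCR with three housekeeping genes for normalization, analyzed for up- or down-regulation against 0.5% DMSO. HepaRG cultures dosed 48 h at eight half-log concentrations up to 100 uM, duplicates.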
# [10] = read-out: ABC Transporter (ABCC3), ABCC3 (gene 8714); assay: LTEA_HepaRG_ABCC3: Life Technologies and Expression Analysis (LTEA) Assay for ABC Transporter (ABCC3) using HepaRG (AID 2283462); settings: mRNA level, 48 h; actives raise or lower the signal
# Summary of the method: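 Transcript level by TaqMan qRT-PCR, normalised to three housekeeping genes, fitted in both directions relative to vehicle. Chemicals tested in duplicate at eight half-log concentrations up to 100 uM for 48 h on HepaRG cells (0.5% DMSO).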
# [11] = read-out: ABC Transporter (ABCB11), ABCB11 (gene 8647); assay: LTEA_HepaRG_ABCB11: Life Technologies and Expression Analysis (LTEA) Assay for ABC Transporter (ABCB11) using HepaRG (AID 2283463); settings: mRNA level, 48 h; actives raise or lower the signal
# Summary of the method: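 Differentiated human HepaRG cells in serum-free induction medium, dosed in duplicate for 48 h. Eight-point half-log series from 100 uM in 0.5% DMSO; ABCB11 mRNA by qRT-PCR, normalized to ACTB, GAPDH, POLR2A, fitted bidirectionally versus DMSO.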
# [12] = read-out: ABC Transporter (ABCC2), ABCC2 (gene 1244); assay: LTEA_HepaRG_ABCC2: Life Technologies and Expression Analysis (LTEA) Assay for ABC Transporter (ABCC2) using HepaRG (AID 2283464); settings: mRNA level, 48 h; actives raise or lower the signal
# Summary of the method: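 Endpoint is ABCC2 transcript level from qRT-PCR, normalized to three housekeeping genes and fitted bidirectionally relative to DMSO. Human HepaRG cells received test chemical for 48 h at up to 100 uM (8 points, half-log steps, 0.5% DMSO), duplicate wells.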
# [13] = read-out: Broad substrate specificity ATP-binding cassette transporter ABCG2 (Homo sapiens) (UniProt Q9UNQ0); assay: LTEA_HepaRG_ABCG2: Life Technologies and Expression Analysis (LTEA) Assay for ABC Transporter (ABCG2) using HepaRG (AID 2283465); settings: mRNA level, 48 h; actives raise or lower the signal
# Summary of the method: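 Differentiated HepaRG cells were exposed for 48 h in serum-free induction medium to 8 half-log concentrations, top 100 uM, in 0.5% DMSO. ABCG2 mRNA was measured by qRT-PCR, normalized to ACTB, GAPDH and POLR2A, with bidirectional fitting versus DMSO.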
# [14] = read-out: ATP-citrate lyase (ACLY), ACLY (gene 47); assay: LTEA_HepaRG_ACLY: Life Technologies and Expression Analysis (LTEA) Assay for ATP-citrate lyase (ACLY) using HepaRG (AID 2283466); settings: mRNA level, 48 h; actives raise or lower the signal
# Summary of the method: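 Differentiated HepaRG cells exposed 48 h in serum-free induction medium to eight half-log concentrations up to 100 uM in 0.5% DMSO, duplicates. Transcript measured by Fluidigm TaqMan qRT-PCR, normalized to ACTB, GAPDH, POLR2A; bidirectional fit versus DMSO.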
# [15] = read-out: Peroxisomal acyl-coenzyme A oxidase 1 (ACOX1) gene, ACOX1 (gene 51); assay: LTEA_HepaRG_ACOX1: Life Technologies and Expression Analysis (LTEA) Assay for Peroxisomal acyl-coenzyme A oxidase 1 (ACOX1) gene using HepaRG (AID 2283467); settings: mRNA level, 48 h; actives raise or lower the signal
# Summary of the method: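 HepaRG cells, plated 48 h then switched to serum-free induction medium, were exposed in duplicate for 48 h to 8-point half-log concentrations up to 100 uM in 0.5% DMSO. ACOX1 mRNA was measured by qRT-PCR, normalized to ACTB/GAPDH/POLR2A, and fitted bidirectionally versus DMSO.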
# [16] = read-out: Alkaline Phosphatase, Placental (ALPP) gene, ALPP (gene 250); assay: LTEA_HepaRG_ALPP: Life Technologies and Expression Analysis (LTEA) Assay for Alkaline Phosphatase, Placental (ALPP) gene using HepaRG (AID 2283468); settings: mRNA level, 48 h; actives raise or lower the signal
# Summary of the method: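 ALPP transcript level, measured by qRT-PCR and normalized to three housekeeping genes (ACTB, GAPDH, POLR2A), after 48 h dosing of differentiated HepaRG in serum-free induction medium. Top concentration 100 uM with half-log dilutions (8 points, 0.5% DMSO, duplicates); bidirectional fitting relative to DMSO.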
# [17] = read-out: Bcl-2 (BAD) gene, BAD (gene 572); assay: LTEA_HepaRG_BAD: Life Technologies and Expression Analysis (LTEA) Assay for Bcl-2 (BAD) gene using HepaRG (AID 2283469); settings: mRNA level, 48 h; actives raise or lower the signal
# Summary of the method: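 Differentiated HepaRG cells were exposed in duplicate in 0.5% DMSO for 48 h to eight-point half-log concentrations up to 100 uM. BAD mRNA was measured by Fluidigm TaqMan qRT-PCR, normalized to ACTB, GAPDH and POLR2A, and fitted bidirectionally against DMSO.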
# [18] = read-out: Bcl-2 (BAX) gene, BAX (gene 581); assay: LTEA_HepaRG_BAX: Life Technologies and Expression Analysis (LTEA) Assay for Bcl-2 (BAX) gene using HepaRG (AID 2283470); settings: mRNA level, 48 h; actives raise or lower the signal
# Summary of the method: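 Differentiated HepaRG cells exposed 48 h in serum-free induction medium, eight half-log concentrations from 100 uM, in duplicate, 0.5% DMSO vehicle. BAX mRNA by TaqMan qRT-PCR, normalised to ACTB, GAPDH and POLR2A.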
# [19] = read-out: adenosine kinase (ADK) gene, ADK (gene 132); assay: LTEA_HepaRG_ADK: Life Technologies and Expression Analysis (LTEA) Assay for adenosine kinase (ADK) gene using HepaRG (AID 2283471); settings: mRNA level, 48 h; actives raise or lower the signal
# Summary of the method: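 Read-out is ADK transcript level measured by qRT-PCR and normalised to three housekeeping genes. Cells are human HepaRG, dosed for 48 h at up to 100 uM in 0.5% DMSO. Gain or loss of signal is fitted against DMSO controls.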
# [20] = CEETOX_H295R_TESTO: CeeTox H295R High-throughput Steroidogenesis Assay for Testosterone (TESTO) (AID 2283457); settings: actives raise or lower the signal
# Summary of the method: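 Testosterone secreted into the medium over 48 h by H295R cells (maximum passage 10) was quantified by LC-MS/MS after MTBE extraction. Fitted in both directions against DMSO, with concentrations diluted until MTT viability was ≥70%.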
# Broad substrate specificity ATP-binding cassette transporter ABCG2 (Homo sapiens), sequence (Q9UNQ0 whole entry, looked up): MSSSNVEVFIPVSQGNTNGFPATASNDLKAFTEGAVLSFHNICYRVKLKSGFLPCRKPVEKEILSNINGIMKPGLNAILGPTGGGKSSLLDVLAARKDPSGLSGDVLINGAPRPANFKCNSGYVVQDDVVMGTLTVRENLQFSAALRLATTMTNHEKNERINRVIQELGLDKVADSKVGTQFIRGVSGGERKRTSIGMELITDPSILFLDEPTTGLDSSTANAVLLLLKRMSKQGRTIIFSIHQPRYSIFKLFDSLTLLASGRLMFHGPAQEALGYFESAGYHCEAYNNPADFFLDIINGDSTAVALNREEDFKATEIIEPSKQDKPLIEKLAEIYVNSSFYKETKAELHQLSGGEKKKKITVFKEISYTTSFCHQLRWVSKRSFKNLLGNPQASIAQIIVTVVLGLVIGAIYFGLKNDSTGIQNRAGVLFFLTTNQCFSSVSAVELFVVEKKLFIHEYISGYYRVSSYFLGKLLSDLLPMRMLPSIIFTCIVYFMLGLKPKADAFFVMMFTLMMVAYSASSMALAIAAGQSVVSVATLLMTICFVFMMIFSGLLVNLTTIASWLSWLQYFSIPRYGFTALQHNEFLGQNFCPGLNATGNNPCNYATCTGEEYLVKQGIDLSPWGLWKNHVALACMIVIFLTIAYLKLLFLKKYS
smiles,measurement,setting,value
C[N+](C)(C)CC1CO1 (stereo not drawn),outcome,[1],inactive
same,outcome,[2],inactive
same,AC50,[3],50 µM (active)
same,outcome,[4],inactive
same,outcome,[5],inactive
same,outcome,[6],inactive
same,outcome,[7],inactive
same,outcome,[8],inactive
same,outcome,[9],inactive
same,outcome,[10],inactive
same,outcome,[11],inactive
same,outcome,[12],inactive
same,outcome,[13],inactive
same,outcome,[14],inactive
same,outcome,[15],inactive
same,outcome,[16],inactive
same,outcome,[17],inactive
same,outcome,[18],inactive
same,outcome,[19],inactive
Cc1cc(N=Nc2ccccc2C)ccc1N,AC50,[1],3.32 µM (active)
same,AC50,[2],4.86 µM (active)
same,AC50,[3],1.05 µM (active)
same,AC50,[4],2.75 µM (active)
same,AC50,[5],12.5 µM (active)
same,outcome,[20],inactive
same,AC50,[6],3.52 µM (active)
same,AC50,[7],5.56 µM (active)
same,AC50,[8],5.45 µM (active)
same,AC50,[9],7.67 µM (active)
same,AC50,[10],13 µM (active)
same,AC50,[11],4.58 µM (active)
same,AC50,[12],3.17 µM (active)
same,outcome,[13],inactive
same,AC50,[14],387 nM (active)
same,AC50,[15],2.57 µM (active)
same,AC50,[16],12.6 µM (active)
same,outcome,[17],inactive
same,AC50,[18],1.99 µM (active)
same,AC50,[19],4.93 µM (active)
CCNS(=O)(=O)C(F)(F)C(F)(F)C(F)(F)C(F)(F)C(F)(F)C(F)(F)C(F)(F)C(F)(F)F,outcome,[1],inactive
same,AC50,[2],75.9 µM (active)
same,AC50,[3],69.3 µM (active)
same,outcome,[4],inactive
same,outcome,[5],inactive
same,outcome,[6],inactive
same,outcome,[7],inactive
same,outcome,[8],inactive
same,outcome,[9],inactive
same,outcome,[10],inactive
same,AC50,[11],23.7 µM (active)
same,outcome,[12],inactive
same,outcome,[13],inactive
same,outcome,[14],inactive
same,outcome,[15],inactive
same,outcome,[16],inactive
same,outcome,[17],inactive
same,outcome,[18],inactive
same,outcome,[19],inactive
